Screening data (PubChem)
FLuc counter = firefly luciferase modulation, counter-screen for miR-21 project. 6.9% of 360,000 active. AID 588342. Potency, µM (highest dose often 57.5 µM), actives largely listed as inhibitors. purified FLuc, Km substrates, luminescence inhibition. P08659; note: nearly all actives have a fitted effect of over 55% in size
Target sequence (P08659 whole entry, looked up): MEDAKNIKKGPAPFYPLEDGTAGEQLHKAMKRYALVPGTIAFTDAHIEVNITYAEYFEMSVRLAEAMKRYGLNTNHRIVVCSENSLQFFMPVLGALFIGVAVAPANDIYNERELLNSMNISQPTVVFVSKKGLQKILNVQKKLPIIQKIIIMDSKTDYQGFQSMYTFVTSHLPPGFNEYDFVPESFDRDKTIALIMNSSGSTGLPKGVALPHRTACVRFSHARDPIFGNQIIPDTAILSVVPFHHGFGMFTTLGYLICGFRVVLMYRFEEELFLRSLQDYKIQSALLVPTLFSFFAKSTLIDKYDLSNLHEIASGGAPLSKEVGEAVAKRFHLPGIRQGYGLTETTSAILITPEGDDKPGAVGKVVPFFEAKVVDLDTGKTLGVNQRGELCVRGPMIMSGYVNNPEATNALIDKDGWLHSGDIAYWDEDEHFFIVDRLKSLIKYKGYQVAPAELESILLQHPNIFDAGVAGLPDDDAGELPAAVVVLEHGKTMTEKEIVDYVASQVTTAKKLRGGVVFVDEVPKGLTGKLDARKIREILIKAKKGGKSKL
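Purified P. pyralis luciferase (10nM final) with 10uM D-luciferin and 10uM ATP (Km levels) in 50mM Tris acetate pH 7.5, 10mM Mg acetate, 0.01% Tween-20, 0.05% BSA; qHTS 6-point titration, ~60 µM downward; luminescence read.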
NPC1 promoter act = activates the NPC1 promoter. AID 485313. Huh7 NPC1 promoter luciferase reporter, 24 h. Potency, µM (titrated, usually from 9.22 µM), hits mostly activators. 2.4% of 320,000 active; note: nearly all actives have a fitted effect of over 60% in size
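Stably transfected Huh7 (NPC1 promoter→luciferase), 1500 cells/well in Opti-MEM + 10% FBS, 2 h settle, then compound 24 h at 37 °C. Luminescence after 10 min with Amplite reagent.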
SMN2 splice up = SMN2 splice variant enhancement; HEK293 SMN2-luciferase splicing reporter, luminescence, 30-36 h; Potency, µM (doses to about 46.1 µM), actives largely listed as activators; 2.8% of 210,000 active; note: nearly all actives have a fitted effect of over 55% in size
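HEK293 cells carry an SMN2 minigene-luciferase reporter in which exon 7 inclusion puts luciferase in frame. Cells were seeded at 2000 cells/well, attached for 10-12 hours, then exposed to compounds for 30-36 hours at 37C before ONE-Glo luminescence.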
Rab9 promoter act = activates the Rab9 promoter. Huh7 Rab9 promoter-luciferase reporter, luminescence, 24 h. Potency, µM (series often up to 9.22 µM), actives largely listed as activators. 2.8% of 320,000 active. AID 485297; note: nearly all actives have a fitted effect of over 60% in size
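Huh7 cells stably carrying Rab9 promoter–luciferase reporter, plated 1500 cells/well, compound added after 2 h and incubated 24 h at 37 °C; luciferase luminescence then read after 10 min with detection reagent.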
ELG1 genotox = induces genotoxicity in HEK293T cells with luciferase-tagged ELG1. HEK293T ELG1-luciferase reporter, luminescence, 16 h. Potency, µM (top dose mostly 46 µM), hits mostly activators. 1.3% of 330,000 active. AID 504466; note: nearly all actives have a fitted effect of over 60% in size
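DMSO vehicle served as control against compound-treated ELG1-luciferase HEK293T cells; exposure lasted 16 hr at 37 °C and 5% CO2, followed by ONE-Glo luminescence detection after 30 min.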
A number is an active result; i = inactive; ? = inconclusive; nt = no result given; [ ] = another dose, or the depositor's remark. An excerpt weighted towards active compounds, which were near 7.4% of everything screened. Calls come from the whole dose curve; as a rule, active = well fitted curve in the direction sought with a large enough effect; inconclusive = small, poorly fitted or top-dose-only effect, or another doubt; inactive = no such curve, though single readings can be large; an effect the other way counts as inactive or inconclusive.

SMILES | FLuc counter | NPC1 promoter act | SMN2 splice up | Rab9 promoter act | ELG1 genotox
Cc1ccccc1CCNC(=O)c1ccc2c(c1)nc1n2CCC(C)C1 (stereo unspecified) | 8.49µM | nt | nt | nt | nt
Cc1cc(Br)ccc1SCC(=O)N1CCN(S(=O)(=O)c2ccccc2)CC1 | 13µM | ? | nt | ? | 16µM
Cc1ccc(C(=O)Nc2nc3ccc(S(=O)(=O)N4CCCC4)cc3s2)cc1 | i | nt | nt | nt | nt
C/C(=N\NC(=O)c1cc(C)[nH]n1)c1ccc(-c2ccccc2)cc1 | i | i | nt | i | i
O=C(Nc1nccs1)C1CC(=O)N(c2ccc(Cl)cc2)C1 (stereo unspecified) | i | i | i | i | i
CC(C)Cc1nnc(NC(=O)C2=COCCO2)s1 | 16.9µM | ? | nt | ? | ?
CCn1nccc1C(=O)Nc1ccc(Cl)cn1 | ? | i | i | i | ?
CCOc1ccc(C(=O)/C=C/c2ccccc2C(F)(F)F)cc1 | 5.4µM | i | i | i | i
CCOC(=O)c1c(C)[nH]c(C)c1S(=O)(=O)NCC(=O)Nc1cccc(C#N)c1 | i | nt | nt | nt | nt
O=C(NC(=O)c1ccncc1)NC(c1ccccc1)c1ccccc1 | i | i | i | i | i
COC(=O)c1cc(NC(=O)Cn2ncc3c2-c2ccccc2OC3)cc(C(=O)OC)c1 | i | nt | i | nt | nt
Clc1cc(Cl)cc(Nc2ncnc(-n3cccc3)n2)c1 | i | i | nt | i | i
COc1ccc(NCC(=O)N/N=C(\C)c2cc3ccccc3o2)cc1 | 16.9µM | i | i | i | i
O=C(NCCNC(=O)c1ccc(Br)o1)c1ccc(Br)o1 | i | i | nt | i | i
C[N+]1(C)CCO[C@](O)(c2ccccc2)C1 | nt | nt | i[9.22 µM] | nt | nt
COc1ccc(/C=C/C(=O)NC(=S)NNC(=O)c2c(-c3ccccc3)noc2C)cc1 | i | i | i | i | i
Cc1ccc(NC(=O)c2cc(Cl)nc3ccccc23)cc1 | i | i | i | i | i
Cc1ccc(N=C(c2cccs2)N2CCOCC2)cc1 | i | i | 18µM | i | ?
COc1cc(C(=O)Nc2nc3ccccc3[nH]2)ccc1OC(F)F | 11µM | 1.4µM | nt | 2.8µM | ?
CCOC(=O)C1CCCN(C(=O)c2cc3c(OC)c(OC)c(OC)cc3[nH]2)C1 (stereo unspecified) | i | i | nt | i | i
COc1cc(/C=C2\SC(=S)N(NS(=O)(=O)c3ccc(C)cc3)C2=O)ccc1O | 21µM | i | nt | i | i
COc1ccc(OCc2ccc(C(=O)O)cc2)cc1 | 6.7µM | ? | 5µM | ? | i
Cc1ccccc1C(=O)N/N=C/c1ccsc1C | 10.7µM | ? | 15.8µM | 5.62µM | ?
O=c1c(O)c(-c2cccs2)oc2ccc(Cl)cc12 | ? | i | ? | i | i
NC(=O)C1CCN(C(=O)c2ccc(NC(=O)c3nsc4ccccc34)cc2)CC1 | 1.7µM | nt | nt | nt | nt
SMILES | FLuc counter | NPC1 promoter act | SMN2 splice up | Rab9 promoter act | ELG1 genotox
O=C(NC1=NCCS1)c1cc(-c2cccnc2)nc2ccccc12 | ? | i | i | i | i
O=c1ccc(-c2ccccc2)nn1Cc1ccc(F)cc1 | i | i | nt | i | i
COc1ccccc1C(=O)NNC(=O)c1ccc(NC(=O)CC(C)C)cc1 | i | i | nt | i | i
Cc1cc(/C=C2/C(=N)N3C(c4ccccc4)=CSC3=NC2=O)c(C)n1-c1ccccc1 | 2.4µM | i | i | i | i
COc1cc(OC)cc(C(=O)Nc2cc(-c3nc4ccccc4[nH]3)ccc2C)c1 | 7.57µM | nt | i | nt | nt
CCOc1cccc2sc(N3CCN(C(=O)C(C)(C)C)CC3)nc12 | i | nt | nt | nt | nt
Cc1ccc(Nc2nc(C)nc3c2oc2ccccc23)cc1 | i | i | nt | i | i
CCCc1nn2c(=O)cc(COC(=O)c3cccs3)nc2s1 | 26.9µM | nt | nt | nt | nt
CCC(C)n1c(=N)c(C(=O)NCc2ccco2)cc2c(=O)n3cc(C)ccc3nc21 (stereo unspecified) | i | nt | i | nt | nt
CC(C)(C[C@@]1(C)NC(=O)NC1=O)OCc1ccccc1 | nt | nt | i[9.22 µM] | nt | nt
Cc1cc(C(=O)COC(=O)C2=NN(c3ccccc3)C(=O)CC2)c(C)n1CC(F)(F)F | i | i | i | i | i
CC(C)c1cnc2c(c1SCC(=O)N1CCCCC1)c(=O)n(C)c(=O)n2C | i | nt | nt | nt | nt
COC(=O)Cc1ccc(NC(=S)NC(C)(C)C)cc1 | 13.5µM | i | i | i | i
O=C(Nc1ccc(Br)cc1)N1CCCCC1 | 15.1µM | ? | ? | ? | i
CCOC(=O)c1sc(NC(=O)c2ccc(Cl)s2)cc1C | 0.6µM | ? | 7.9µM | 1µM | 2.3µM
Cc1ccc(NS(=O)(=O)c2ccc(Br)s2)cc1S(=O)(=O)N1CCOCC1 | i | i | i | i | i
Cc1nc(NC(=O)Nc2ccc(Cl)cc2)sc1C | ? | i | ? | 3.16µM | i
COc1ccc(C(=O)NCCCNC(=O)c2ccccn2)cc1 | i | i | nt | i | i
COc1ccc(OC)c(-c2csc(NC(=O)Cc3cccs3)n2)c1 | 13µM | i | i | i | i
CCOC(=O)c1ccc(NC(=O)C2CCCN(c3ccc(Sc4ccc(C)cc4)nn3)C2)cc1 (stereo unspecified) | i | nt | i | nt | nt
COc1cccc2cc(C(=O)Nc3cc(C)cc(C)c3)/c(=N/NS(=O)(=O)c3ccccc3)oc12 | i | i | nt | i | ?
COc1ccc(/C=C(/NC(=O)c2ccco2)C(=O)N2CCCCCC2)cc1OC | i | i | nt | i | i
Cc1nnc(SCc2ccc3c(c2)OCO3)s1 | ? | i | i | ? | 21µM
O[C@@H](c1cc(-c2ccccc2)nc2c1ccc1ccccc12)C1CCCCN1 (stereo partly specified) | nt | nt | i[9.22 µM] | nt | nt
CC(=O)Nc1ccc(NC(=S)NC(=O)C2CC2)cc1 | i | i | nt | i | ?
SMILES | FLuc counter | NPC1 promoter act | SMN2 splice up | Rab9 promoter act | ELG1 genotox
COc1ccc(CCNC(=O)CCc2cn(Cc3ccc(F)cc3)c3ccccc23)cc1OC | i | nt | nt | nt | nt
c1ccc(-c2ccc(-c3cnc4n3CCCCC4)cc2)cc1 | 12µM | ? | i | i | ?
CCN1C/C(=C\c2cccc([N+](=O)[O-])c2)C(=O)/C(=C/c2cccc([N+](=O)[O-])c2)C1 | i | i | i | i | i
Cc1ccc2[nH]c(O)c(N=NC(=O)c3ccc(NS(=O)(=O)c4cccs4)cc3)c2c1 | 5.4µM | i | nt | i | i
CN(Cc1ccc(Cl)cc1Cl)C(=O)CNC(=O)c1ccco1 | i | i | nt | i | i
CC(=O)c1cccc(NC(=O)Cn2cc(C(=O)c3cccc(Cl)c3)c(=O)c3ccc(C)nc32)c1 | i | nt | i | nt | nt
O=C(N[C@@H](Cc1c[nH]c2ccccc12)C(=O)NC1CC1)c1ccccc1Cl | ? | ? | 11µM | ? | ?
Cc1cc(C)n(-c2cccc(C(=O)O)c2)n1 | i | i | nt | i | i
Cc1cc(C)c2sc(N3CCN(C(=O)C4CC4)CC3)nc2c1 | 12µM | nt | nt | nt | nt
Cc1cc(Cl)ccc1NC(=O)CN(C)C1=NS(=O)(=O)c2ccccc21 | nt | i | nt | i | i
COc1ccc(/C=N/NC(=O)c2ccc(O)cc2O)cc1CSc1ccccn1 | 27µM | i | i | i | i
